# HTT cytoprotect: qHTS Multiplex Assay to Identify Dual Action Probes in a Cell Model of Huntington: Cytoprotection (ATP). PC12 HTT-Q103 induced, cytoprotection, ATP luminescence, 40 h. Potency, µM (series often up to 56.4 µM), usual class: activators. 0.14% of 230,000 active. AID 1471, 2008; note: nearly all actives have a fitted effect of over 45% in size
#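 PC12 cells stably carrying ecdysone-inducible Htt exon 1 (Q103)–GFP were induced with 100 nM tebufenozide (final) alongside library compounds in a dose series. Cytoprotection was scored as retained ATP by ATPlite luminescence.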
# HttQ103 aggreg: qHTS Multiplex Assay to Identify Dual Action Probes in a Cell Model of Huntington: Aggregate Formation (GFP); PC12 HttQ103-GFP aggregates, Acumen cytometry, 40 h; 1.1% of 220,000 active; Potency, µM (doses to about 46.1 µM), most hits filed as inhibitors; note: nearly all actives have a fitted effect of over 60% in size
#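 Aggregate formation scored by laser-scanning cytometer (488 excitation, 500–530 emission) in lysed PC12 cells expressing Q103-GFP after 100 nM tebufenozide induction; library tested in dose series, with ATPLite reagent added in the multiplex.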
# TGFb SMAD3 inh: qHTS for Inhibitors of TGF-b; HepG2 CAGA-GFP TGF-b/SMAD3 reporter, GFP fluorescence, 18 h; TGF-beta stimulated, 500 pg/mL final; Potency, µM (top dose mostly 46.1 µM), hits mostly inhibitors; 1.2% of 410,000 active; note: nearly all actives have a fitted effect of over 65% in size
#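 Inhibition of TGF-beta-driven CAGA-GFP reporter expression in HEPG2 cells is measured by cellular GFP fluorescence after 18 h stimulation with 500 pg/mL recombinant TGF-beta in 1% FBS medium at 37 degrees C.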
# ATXN2 expr inh: Primary qHTS for Inhibitors of ATXN expression | HEK-293 ATXN2-luciferase reporter, luminescence, 24 h | Potency, µM (series often up to 57 µM), most hits filed as inhibitors | 0.72% of 360,000 active; note: nearly all actives have a fitted effect of over 55% in size
#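 qHTS (up to 57 uM final) was run with 24 h compound exposure of reporter cells at 37 °C. Each well was multiplexed: SteadyGlo luminescence measured ATXN2-luciferase expression after a fluorogenic Gly-Phe-AFC viability readout (25 uM final).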
# S2 tox: Viability Counterscreen for Primary qHTS for Inhibitors of ATXN expression; Potency, µM (series often up to 56.7 µM), hits mostly cytotoxic; 0.49% of 400,000 active; S2 cells (HEK-293 line with an ATXN2-luciferase reporter) viability, CellTiter-Fluor protease fluorescence, 24 h; note: nearly all actives have a fitted effect of over 40% in size
# HepG2 viability: qHTS for Inhibitors of TGF-b: Cytotox Counterscreen. HepG2 CAGA-GFP viability, ATP luminescence, 18 h. Potency, µM (titrated, usually from 46.1 µM), hits mostly cytotoxic. 0.76% of 410,000 active
#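 HepG2 CAGA-GFP cells (1000/well, DMEM with 1% FBS) received compound, then TGF-beta at 500 pg/mL final, and were incubated 18 hours at 37 degrees C. Viability was read by CellTiter-Glo luminescence. Media-only wells were set as complete cell-killing and DMSO as no toxicity.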
# Hits are given with their value; n = inactive; u = inconclusive; x = not tested or not shown; ! = not confirmed by another sample; [ ] = remark or other dose. Hits are enriched below; roughly 2.8% of the tested compounds scored in any of these assays. Calls come from the whole dose curve; as a rule, active = well fitted curve in the direction sought with a large enough effect; inconclusive = small, poorly fitted or top-dose-only effect, or another doubt; inactive = no such curve, though single readings can be large; an effect the other way counts as inactive or inconclusive.
SMILES,HTT cytoprotect,HttQ103 aggreg,TGFb SMAD3 inh,ATXN2 expr inh,S2 tox,HepG2 viability
CCC1(C2CCN(C(=O)c3cc(C)cc(C)c3)CC2)NC(=O)N(CCc2scnc2C)C1=O (stereo not drawn),x,x,x,x,n,x
C(C#CCCCCCCCCC[n+]1ccccc1)#CCCCCCCCCC[n+]1ccccc1,x,x,11µM,7.1µM!,13µM,n
CC1(C(=O)Nc2ccc3c(c2)OCO3)CCN1C(=O)CCc1ccc(Cl)cc1Cl (stereo not drawn),x,x,n,n,28µM,n
NC(CCc1ccccc1)c1csc(Nc2ccc(C(=O)c3ccccc3)cc2)n1 (stereo not drawn),x,x,u,u,u,16µM
CCc1cc(-c2n[nH]c(C)c2-c2nc3ccccc3n2C)c(O)cc1O,n[10 µM],n[9.22 µM],n,n,u,n
CON(C)C(=O)c1nnc2c(n1)[nH]c1ccccc12,n[10 µM],x,x,x,x,x
CC/C(=N\NC(N)=O)c1ccc(OC(F)F)cc1,n[10 µM],n[9.22 µM],n,n,n,n
COc1ccc(C(=O)N/N=C/c2cc(Br)ccc2O)cc1OC,n[10 µM],u,n,1.4µM,n,n
COc1ccc(NC(=O)C2CCN(S(=O)(=O)c3ccc4c(c3)NC(=O)C(C)S4)CC2)cc1 (stereo not drawn),x,x,u,n,n,n
COc1cccc(/C=N/Nc2ncccc2[N+](=O)[O-])c1OC,n[10 µM],n[9.22 µM],n,3.2µM,n,n
Cc1cccc(Cl)c1NC(=O)N1CCCN(c2nc3ccc(Cl)cc3s2)CC1,n[10 µM],n[9.22 µM],14µM,x,u,n
C[C@](O)(c1ccccc1)c1nccc2ccccc12,n[10 µM],x,x,x,x,x
COc1cc(NCCCCC(C)N)c2nccc(C)c2c1 (stereo not drawn),x,x,u,x,u,n
COc1cccc(CN(C)C(=O)c2cnn(-c3ncc4c(n3)-c3ccccc3CCC4)c2C)c1,x,x,x,x,n,x
COCCNC(=O)COc1ccc(OCCNC[C@H](O)COc2ccccc2)cc1,n,x,x,x,x,x
O=C(Cn1sc2ccccc2c1=O)Nc1ccc(Cl)cc1,x,x,11µM,n,u,n
COC1=CC(=O)C[C@@H](C)[C@@]12Oc1c(Cl)c(OC)cc(OC)c1C2=O,n,x,x,x,x,x
C=CC(=O)Nc1cccc(CN2C(=O)N(c3cc(OC)cc(OC)c3)Cc3cnc(NCCCCN(CC)CC)nc32)c1,x,x,n,n,20µM,n
O=C(/C=C/c1ccccc1)c1ccc2c(c1)OCCCCO2,n,n,n,n,n,n
CC(=O)C1=NN(c2ccccc2)C(c2ccc3c(c2)OCO3)N1c1ccc(N2CCOCC2)cc1 (stereo not drawn),x,n,u,n,n,n
CCS(=O)(=O)N1CCc2cc(C(=O)N3CCN(c4cccc(C(F)(F)F)c4)CC3)ccc21,x,x,11µM,u,u,n
OCCNc1c2ccccc2nc2ccccc12,n[10 µM],n[9.22 µM],u,19µM,x,n
COc1ccccc1N1CCN(C(=O)c2cc3c(C)nc4ccccc4c3o2)CC1,x,x,u,20µM,u,n
CC1(C(=O)Nc2cccc3cccnc23)CCN1Cc1csc2ccccc12 (stereo not drawn),x,x,u,n,20µM,n
CC(C)(C)n1ncc2c(=O)n(Cc3cccc(OC(F)(F)F)c3)cnc21,x,x,u,x,x,n
SMILES,HTT cytoprotect,HttQ103 aggreg,TGFb SMAD3 inh,ATXN2 expr inh,S2 tox,HepG2 viability
COc1ccc(-c2cc(C3C4C=CCC(C)C4C(=O)N3Cc3ccccc3)ccc2F)cc1OC (stereo not drawn),x,x,n,x,x,n
COc1cccc(C2NC(C(=O)O)CCC2C)c1 (stereo not drawn),n[10 µM],x,x,x,x,x
CN1Cc2cc(C(=O)N3CCC(C4CCNCC4)CC3)ccc2N[C@@H](CC(=O)O)C1=O,x,x,x,n,n,x
CCc1ccc(NC(=O)CSC2=Nc3ccccc3C3=NC(CC(=O)NCc4ccc5c(c4)OCO5)C(=O)N23)cc1 (stereo not drawn),x,x,n,n,25µM,n
COc1ccc2cc3c(N)nn(C(=O)c4ccc(F)cc4Cl)c3nc2c1,x,x,u,n,n,n
Cc1ccc(C(=O)O/N=C/c2c(C(F)(F)F)nn(C)c2Sc2ccc(Cl)cc2)cc1,n,13µM,n,n,n,n
CCCCN(CC)S(=O)(=O)c1ccc(C(=O)Nc2nnc(-c3ccccc3Cl)o2)cc1,n[10 µM],10µM,x,x,x,x

# Screening data as filed in PubChem.
